# This is part of a sample that, as a whole, favours compounds with a hit. Of some 79,000 tested, about 15% had one in any assay. Values without a mark were called inactive. No stated cut-off is given here; in the data, active means growth inhibition above about 70%; inactive means the rest.
# Assay: NCI Yeast Anticancer Drug Screen. Data for the mec2-1 strain (AID 157)
# Details: S. cerevisiae mec2-1 strain, at 50.0 µM, hits give high values
# In short: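 Each compound was tested on mec2-1 yeast, a strain altered in DNA damage repair or cell cycle control. Growth inhibition is reported relative to vehicle.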
row,SMILES,growth inhibition [%]
1,Cc1cccc(C)c1NC=O,-2.35
2,C[N+](C)([O-])Cc1ccccc1,-27.4
3,CC(=O)/C(=C/c1ccco1)CC(=O)O,-22.1
4,O=C(OCCCCCCCCOC(=O)c1cccc([N+](=O)[O-])c1)c1cccc([N+](=O)[O-])c1,11.8
5,C(=C\c1nc2ncccn2n1)/c1ccccc1,-2.75
6,O=Cc1cc(C(=O)c2ccccn2)c2cc(Cl)cc(Cl)c2n1,5.9
7,CCC(=O)C(=O)C1CCCCC1=O (stereo not given),-3.8
8,O=C(N1CCOCC1)C12OC3CC(CC(C3)O1)O2,1.95
9,O=CC1(CCc2ccccc2)NC(=O)NC1=O (stereo not given),11.2
10,NC(=O)c1ncc[nH]c1=O,5.35
11,CCC(C(O)c1ccc(Cl)cc1)[N+](=O)[O-] (stereo not given),21.7
12,O=C1C(=C(c2ccc([N+](=O)[O-])cc2)N2CCOCC2)C(=O)c2ccccc21,0.4
13,CC(=O)NNC(=O)c1ccccc1CO,-15
14,CCCC(C)CCCC(=O)c1ccc2cc(OC)ccc2c1 (stereo not given),-16.8
15,NC(=S)NNC(=O)c1ccc([N+](=O)[O-])cc1,18.9
16,C1=Nc2ccccc2/C1=C/C=C/c1ccccc1,31.6
17,Nc1ccc(C(C(=O)O)c2ccccc2)cc1 (stereo not given),15.8
18,Cc1ccc(C(=O)Nc2ccc(CP(=O)(O)O)cc2CP(=O)(O)O)cc1N,-14.8
19,COc1ccc2c(c1)OC1(OCCO1)[C@@H]1C2CC[C@@]2(C)C1CCC21OCCO1 (stereo not given in full),17.9
20,CC(C)c1nc2c(c(=O)o1)CCS2,-5.75
21,Cc1nc2ccc(C(F)(F)F)cc2nc1Nc1ccc(Cl)c(Cl)c1,27.4
22,O=c1[nH]c(=O)c2ncn(-c3ccc(Cl)cc3)c2[nH]1,-20.9
23,COC1=CC(=O)N(C)C(O)C1(C#N)OC1OC(CO)C(O)C(O)C1O (stereo not given),-12.8
24,Cc1c(-c2ccccc2)[nH]c2ccc(Cl)cc2c1=O,-30.9
25,O=[N+]([O-])c1ccc2c(Cl)[nH]nc2c1,27.6

# Assay: NCI Yeast Anticancer Drug Screen. Data for the sgs1 mgt1 strain (AID 161);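 further: 0% = growth of cultures given vehicle only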
# Details: S. cerevisiae sgs1 mgt1 strain, at 50.0 µM, hits give high values
# In short: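 Test agents were incubated with a DNA-repair-mutant yeast strain. Growth was then read and compared against vehicle-treated controls.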
row,SMILES,growth inhibition [%]
1,CC(=O)O[C@H]1CC[C@@]2(C)[C@@H](CC[C@@H]3[C@@H]2CC(=O)[C@]2(C)[C@@H]4[C@H](C[C@@H]32)O[C@]2(CC[C@@H](C)CO2)[C@H]4C)C1,-11.8
2,CCCCN(CCCC)CCCNC(=S)Nc1ccccc1,38.1
3,C/C(=C\c1ccccc1)C(O)C(=O)c1nc2ccc(Cl)cc2[nH]c1=O (stereo not given),6.15
4,CC(c1ccccc1)C(C)(C)O (stereo not given),27
5,O=[N+]([O-])c1ccc(Oc2ccc(Cl)cc2)cc1,14.6
6,Cc1cc2c(cc1[N+](=O)[O-])OCCO2,4.55
7,O=C(O)c1c(F)c(F)c(-c2c(F)c(F)c(C(=O)O)c(C(=O)O)c2F)c(F)c1C(=O)O,-5
8,CCOC(=O)NC(=O)c1cn(CCN2CCN(C(=O)NCCCCCCNC(=O)N3CCN(CCn4cc(C(=O)NC(=O)OCC)c(=O)[nH]c4=O)CC3)CC2)c(=O)[nH]c1=O,-8.95
9,CCCCCCCCC(=O)c1c(OC)oc(C=O)cc1=O,31.8
10,CCOC(CN(Cc1ccccc1)CC(OCC)OCC)OCC,12.9
11,CCOC(CNCCC(=O)OC)OCC,-23.4
12,Cc1cc(C)cc(N=Nc2c(N)nc(N)[nH]c2=O)c1,-49.9
13,O=C(N/N=C/c1ccc(Cl)cc1Cl)c1cccc([N+](=O)[O-])c1,32.5
14,OCCCCC(c1ccc(O)cc1)c1ccc(O)cc1,8.8
15,O=C(O)CC(c1ccccc1)C(CC(=O)O)c1ccccc1.[NH-]C1CCCCC1[NH-].[Pt+2] (stereo not given),-49.9
16,Cc1cccc(C)c1NC=O,-3.3
17,C[N+](C)([O-])Cc1ccccc1,-19.4
18,CC(=O)/C(=C/c1ccco1)CC(=O)O,-12.9
19,O=C(OCCCCCCCCOC(=O)c1cccc([N+](=O)[O-])c1)c1cccc([N+](=O)[O-])c1,11.8
20,C(=C\c1nc2ncccn2n1)/c1ccccc1,6.55

row,SMILES,growth inhibition [%]
1,O=Cc1cc(C(=O)c2ccccn2)c2cc(Cl)cc(Cl)c2n1,5.8
2,CCC(=O)C(=O)C1CCCCC1=O (stereo not given),-2.5
3,O=C(N1CCOCC1)C12OC3CC(CC(C3)O1)O2,3.45
4,O=CC1(CCc2ccccc2)NC(=O)NC1=O (stereo not given),2.55
5,NC(=O)c1ncc[nH]c1=O,-12.6
6,CCC(C(O)c1ccc(Cl)cc1)[N+](=O)[O-] (stereo not given),35.9
7,O=C1C(=C(c2ccc([N+](=O)[O-])cc2)N2CCOCC2)C(=O)c2ccccc21,6.45
8,CC(=O)NNC(=O)c1ccccc1CO,-4.55
9,CCCC(C)CCCC(=O)c1ccc2cc(OC)ccc2c1 (stereo not given),-14.5
10,NC(=S)NNC(=O)c1ccc([N+](=O)[O-])cc1,-3.1
11,C1=Nc2ccccc2/C1=C/C=C/c1ccccc1,28.3
12,Nc1ccc(C(C(=O)O)c2ccccc2)cc1 (stereo not given),12.6
13,Cc1ccc(C(=O)Nc2ccc(CP(=O)(O)O)cc2CP(=O)(O)O)cc1N,19.3
14,COc1ccc2c(c1)OC1(OCCO1)[C@@H]1C2CC[C@@]2(C)C1CCC21OCCO1 (stereo not given in full),38.9
15,CC(C)c1nc2c(c(=O)o1)CCS2,-7.9
16,Cc1nc2ccc(C(F)(F)F)cc2nc1Nc1ccc(Cl)c(Cl)c1,47.6
17,O=c1[nH]c(=O)c2ncn(-c3ccc(Cl)cc3)c2[nH]1,7.1
18,COC1=CC(=O)N(C)C(O)C1(C#N)OC1OC(CO)C(O)C(O)C1O (stereo not given),-7.5
19,Cc1c(-c2ccccc2)[nH]c2ccc(Cl)cc2c1=O,28.9
20,O=[N+]([O-])c1ccc2c(Cl)[nH]nc2c1,29.8
